Results reported in PMC7862700, “An all-to-all approach to the identification of sequence-specific readers for epigenetic DNA modifications on cytosine”.

Columns and labels:
Experiment in all cases: DAPPL (digital affinity profiling via proximity ligation, sequencing); 10 mM Tris-HCl pH 7.5, 50 mM NaCl, 1 mM DTT, 4% glycerol, room temperature, 30 min; GST-TFs on glutathione beads, 16-mer random dsDNA library, 0.1% formaldehyde crosslink after washing; high values mean tight binding
Settings in all cases: protein: recombinant; tags: N-terminal GST; dsDNA, one strand shown
FLI1 = target: T1, FLI1 (Homo sapiens, UniProt Q01543 1-452)
T1 sequence: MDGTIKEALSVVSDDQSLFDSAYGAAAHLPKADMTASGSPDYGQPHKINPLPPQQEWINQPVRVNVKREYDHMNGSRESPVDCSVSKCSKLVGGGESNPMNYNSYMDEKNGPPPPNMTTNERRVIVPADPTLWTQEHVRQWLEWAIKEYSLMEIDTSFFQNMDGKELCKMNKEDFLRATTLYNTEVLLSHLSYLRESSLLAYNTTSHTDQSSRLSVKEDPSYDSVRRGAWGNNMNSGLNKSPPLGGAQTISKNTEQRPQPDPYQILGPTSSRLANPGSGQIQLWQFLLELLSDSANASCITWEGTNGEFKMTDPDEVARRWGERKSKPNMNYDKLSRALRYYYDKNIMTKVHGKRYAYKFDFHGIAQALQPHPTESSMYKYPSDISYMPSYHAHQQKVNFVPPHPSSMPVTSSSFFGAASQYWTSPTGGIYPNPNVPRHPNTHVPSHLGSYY
Outline: (§1)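 Sequencing on an Illumina NextSeq500 followed washing, crosslinking with 0.1% formaldehyde, proximity ligation (BsaI/T4 ligase, 1 h, 37 °C) and PCR amplification of pools that had been incubated for 30 min at room temperature with 200 nmole of a random double-stranded 16-mer DNA library in Tris/NaCl/DTT/glycerol buffer. Each pool held DNA-barcoded human transcription factors, expressed in yeast as GST fusions and captured on glutathione beads, plus a tag-only sample. Binding signal is a hexamer's read frequency for a factor divided by its frequency in the tag-only sample.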

ELK1 = target: T2, ELK1 (Homo sapiens, UniProt P19419 1-428)
T2 sequence: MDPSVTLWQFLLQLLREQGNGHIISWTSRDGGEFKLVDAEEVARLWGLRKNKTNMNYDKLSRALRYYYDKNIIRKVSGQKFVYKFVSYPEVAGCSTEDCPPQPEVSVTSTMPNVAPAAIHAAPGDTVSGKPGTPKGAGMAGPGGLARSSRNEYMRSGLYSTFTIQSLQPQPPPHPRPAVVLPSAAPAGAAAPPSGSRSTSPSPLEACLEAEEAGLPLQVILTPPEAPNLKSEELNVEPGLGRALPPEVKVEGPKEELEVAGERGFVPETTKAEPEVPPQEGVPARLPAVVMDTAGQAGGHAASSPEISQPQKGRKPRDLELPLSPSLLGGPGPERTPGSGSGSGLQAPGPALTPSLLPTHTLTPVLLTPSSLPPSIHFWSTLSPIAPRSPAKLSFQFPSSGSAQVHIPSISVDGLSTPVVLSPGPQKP
Outline: as §1

GABPA = target: T3, GABPA (Homo sapiens, UniProt Q06546 1-454)
T3 sequence: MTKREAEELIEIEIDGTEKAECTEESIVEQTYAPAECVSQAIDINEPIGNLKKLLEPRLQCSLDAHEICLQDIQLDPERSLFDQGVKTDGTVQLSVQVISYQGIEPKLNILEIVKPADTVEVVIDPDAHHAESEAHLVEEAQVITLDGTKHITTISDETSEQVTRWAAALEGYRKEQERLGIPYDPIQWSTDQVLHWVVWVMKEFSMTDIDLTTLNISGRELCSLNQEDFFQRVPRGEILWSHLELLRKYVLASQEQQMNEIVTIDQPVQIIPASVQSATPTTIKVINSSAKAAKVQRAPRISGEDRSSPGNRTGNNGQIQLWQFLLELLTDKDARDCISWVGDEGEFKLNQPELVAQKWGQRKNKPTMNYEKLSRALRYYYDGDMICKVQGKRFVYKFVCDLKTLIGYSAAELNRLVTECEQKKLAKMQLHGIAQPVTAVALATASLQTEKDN
Outline: as §1

ERG = target: T4, ERG (Homo sapiens, UniProt P11308 1-479)
T4 sequence: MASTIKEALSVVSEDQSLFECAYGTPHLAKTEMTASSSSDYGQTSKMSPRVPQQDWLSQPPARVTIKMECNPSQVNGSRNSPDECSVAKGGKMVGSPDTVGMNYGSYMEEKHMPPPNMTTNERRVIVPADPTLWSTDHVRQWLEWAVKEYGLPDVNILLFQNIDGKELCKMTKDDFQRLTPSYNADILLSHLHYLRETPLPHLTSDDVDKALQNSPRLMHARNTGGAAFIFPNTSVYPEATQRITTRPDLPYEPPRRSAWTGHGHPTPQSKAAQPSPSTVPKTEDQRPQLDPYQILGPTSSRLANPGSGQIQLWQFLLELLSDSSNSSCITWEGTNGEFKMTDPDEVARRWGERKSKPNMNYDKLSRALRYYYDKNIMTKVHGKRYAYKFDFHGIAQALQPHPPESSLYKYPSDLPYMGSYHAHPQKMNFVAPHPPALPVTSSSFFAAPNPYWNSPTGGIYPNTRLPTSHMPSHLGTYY
Outline: as §1

ELF1 = ELF1 (Homo sapiens, UniProt P32519 1-619)
Outline: as §1

EHF = target: T5, EHF (Homo sapiens, UniProt Q9NZC4 1-300)
T5 sequence: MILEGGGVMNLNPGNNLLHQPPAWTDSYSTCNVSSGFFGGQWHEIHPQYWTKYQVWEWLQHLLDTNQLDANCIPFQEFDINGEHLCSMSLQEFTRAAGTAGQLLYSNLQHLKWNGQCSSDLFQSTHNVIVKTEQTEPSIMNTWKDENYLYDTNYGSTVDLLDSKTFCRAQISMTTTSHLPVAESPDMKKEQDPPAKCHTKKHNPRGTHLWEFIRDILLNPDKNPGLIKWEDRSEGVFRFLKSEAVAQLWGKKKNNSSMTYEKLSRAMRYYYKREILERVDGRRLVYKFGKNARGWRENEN
Outline: as §1

SPI1 = SPI1 (Homo sapiens, UniProt P17947 1-270)
Outline: as §1

SPIB = SPIB (Homo sapiens, UniProt Q01892 1-262)
Outline: as §1

ELK3 = target: T6, ELK3 (Homo sapiens, UniProt P41970 1-407)
T6 sequence: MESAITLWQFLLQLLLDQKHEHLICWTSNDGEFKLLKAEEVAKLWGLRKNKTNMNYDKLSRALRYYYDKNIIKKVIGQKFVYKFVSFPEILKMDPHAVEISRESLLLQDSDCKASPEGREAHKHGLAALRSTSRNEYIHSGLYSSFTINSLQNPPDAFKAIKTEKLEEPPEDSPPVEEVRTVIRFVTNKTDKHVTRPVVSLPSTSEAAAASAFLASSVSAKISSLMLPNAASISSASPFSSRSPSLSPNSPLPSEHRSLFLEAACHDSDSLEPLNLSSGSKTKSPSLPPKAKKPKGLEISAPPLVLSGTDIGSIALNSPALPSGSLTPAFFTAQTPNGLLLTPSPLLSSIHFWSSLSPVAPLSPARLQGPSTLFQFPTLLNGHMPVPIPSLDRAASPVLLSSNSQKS
Outline: as §1

ELF1, sequence (P32519 whole entry): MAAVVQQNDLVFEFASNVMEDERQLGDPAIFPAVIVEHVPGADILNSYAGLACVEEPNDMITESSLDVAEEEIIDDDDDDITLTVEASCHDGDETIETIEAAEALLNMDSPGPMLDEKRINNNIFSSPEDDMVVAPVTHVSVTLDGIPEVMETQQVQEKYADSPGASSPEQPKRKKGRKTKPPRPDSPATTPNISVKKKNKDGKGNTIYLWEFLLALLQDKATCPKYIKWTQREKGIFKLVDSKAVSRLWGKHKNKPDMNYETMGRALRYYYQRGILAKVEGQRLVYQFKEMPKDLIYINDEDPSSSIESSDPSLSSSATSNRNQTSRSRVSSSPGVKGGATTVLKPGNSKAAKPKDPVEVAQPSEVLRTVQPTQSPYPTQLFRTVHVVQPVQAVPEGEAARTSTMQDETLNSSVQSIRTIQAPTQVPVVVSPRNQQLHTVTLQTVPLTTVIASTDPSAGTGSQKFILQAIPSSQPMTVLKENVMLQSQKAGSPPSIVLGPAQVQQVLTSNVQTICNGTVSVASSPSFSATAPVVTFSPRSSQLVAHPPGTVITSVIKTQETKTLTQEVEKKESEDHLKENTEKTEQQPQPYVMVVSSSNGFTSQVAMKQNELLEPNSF
SPIB, sequence (Q01892 whole entry): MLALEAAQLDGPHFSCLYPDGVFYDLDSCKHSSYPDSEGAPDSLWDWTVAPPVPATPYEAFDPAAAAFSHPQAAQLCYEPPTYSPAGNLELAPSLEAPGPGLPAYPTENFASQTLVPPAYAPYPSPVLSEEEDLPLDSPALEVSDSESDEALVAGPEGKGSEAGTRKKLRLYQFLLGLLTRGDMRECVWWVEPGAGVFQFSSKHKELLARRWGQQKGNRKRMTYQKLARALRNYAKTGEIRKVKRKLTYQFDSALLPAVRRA

Sequence	binding signal (FLI1)	binding signal (ELK1)	binding signal (GABPA)	binding signal (ERG)	binding signal (ELF1)	binding signal (EHF)	binding signal (SPI1)	binding signal (SPIB)	binding signal (ELK3)
GCCCTC	1.12 fold enrichment (6-mer frequency, TF over GST control)	1.18 fold enrichment (6-mer frequency, TF over GST control)	1.25 fold enrichment (6-mer frequency, TF over GST control)	1.11 fold enrichment (6-mer frequency, TF over GST control)	1.17 fold enrichment (6-mer frequency, TF over GST control)	1.18 fold enrichment (6-mer frequency, TF over GST control)	1.1 fold enrichment (6-mer frequency, TF over GST control)	1.18 fold enrichment (6-mer frequency, TF over GST control)	1.15 fold enrichment (6-mer frequency, TF over GST control)
ACAACC	1.25 fold enrichment (6-mer frequency, TF over GST control)	1.28 fold enrichment (6-mer frequency, TF over GST control)	1.21 fold enrichment (6-mer frequency, TF over GST control)	1.22 fold enrichment (6-mer frequency, TF over GST control)	1.16 fold enrichment (6-mer frequency, TF over GST control)	1.29 fold enrichment (6-mer frequency, TF over GST control)	1.2 fold enrichment (6-mer frequency, TF over GST control)	1.28 fold enrichment (6-mer frequency, TF over GST control)	1.28 fold enrichment (6-mer frequency, TF over GST control)
TTTAAT	1.4 fold enrichment (6-mer frequency, TF over GST control)	1.28 fold enrichment (6-mer frequency, TF over GST control)	1.29 fold enrichment (6-mer frequency, TF over GST control)	1.27 fold enrichment (6-mer frequency, TF over GST control)	1.29 fold enrichment (6-mer frequency, TF over GST control)	1.35 fold enrichment (6-mer frequency, TF over GST control)	1.23 fold enrichment (6-mer frequency, TF over GST control)	1.35 fold enrichment (6-mer frequency, TF over GST control)	1.36 fold enrichment (6-mer frequency, TF over GST control)
ATGATT	1.22 fold enrichment (6-mer frequency, TF over GST control)	1.25 fold enrichment (6-mer frequency, TF over GST control)	1.37 fold enrichment (6-mer frequency, TF over GST control)	1.21 fold enrichment (6-mer frequency, TF over GST control)	1.21 fold enrichment (6-mer frequency, TF over GST control)	1.22 fold enrichment (6-mer frequency, TF over GST control)	1.17 fold enrichment (6-mer frequency, TF over GST control)	1.22 fold enrichment (6-mer frequency, TF over GST control)	1.09 fold enrichment (6-mer frequency, TF over GST control)
ATGCCC	1.38 fold enrichment (6-mer frequency, TF over GST control)	1.38 fold enrichment (6-mer frequency, TF over GST control)	1.33 fold enrichment (6-mer frequency, TF over GST control)	1.28 fold enrichment (6-mer frequency, TF over GST control)	1.32 fold enrichment (6-mer frequency, TF over GST control)	1.26 fold enrichment (6-mer frequency, TF over GST control)	1.2 fold enrichment (6-mer frequency, TF over GST control)	1.23 fold enrichment (6-mer frequency, TF over GST control)	1.2 fold enrichment (6-mer frequency, TF over GST control)
ATTGGG	1.23 fold enrichment (6-mer frequency, TF over GST control)	1.24 fold enrichment (6-mer frequency, TF over GST control)	1.33 fold enrichment (6-mer frequency, TF over GST control)	1.13 fold enrichment (6-mer frequency, TF over GST control)	1.21 fold enrichment (6-mer frequency, TF over GST control)	1.24 fold enrichment (6-mer frequency, TF over GST control)	1.25 fold enrichment (6-mer frequency, TF over GST control)	1.26 fold enrichment (6-mer frequency, TF over GST control)	1.17 fold enrichment (6-mer frequency, TF over GST control)
ATATTC	1.24 fold enrichment (6-mer frequency, TF over GST control)	1.2 fold enrichment (6-mer frequency, TF over GST control)	1.24 fold enrichment (6-mer frequency, TF over GST control)	1.18 fold enrichment (6-mer frequency, TF over GST control)	1.28 fold enrichment (6-mer frequency, TF over GST control)	1.19 fold enrichment (6-mer frequency, TF over GST control)	1.19 fold enrichment (6-mer frequency, TF over GST control)	1.22 fold enrichment (6-mer frequency, TF over GST control)	1.14 fold enrichment (6-mer frequency, TF over GST control)
